Only some compounds are listed: those with a hit (about 3.8% of all), similar ones and a draw of the others.
A549 viability – counter-screen for Nrf2 inhibitors: cytotoxicity in A549 cells | A549 ARE-Fluc cells, CellTiter-Fluor viability, 18-24 h | AID 504648 | 390,000 tested, 0.16% active | Potency, µM (highest dose often 46 µM), for the others: at the highest dose activity change, negative = cytotoxicity, hits mostly inhibitors; also: % is scaled to controls: 0 for no effect and ±100 for the full control effect
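A549 ARE_Fluc cells in 5% FBS OPTI-MEM were exposed to compounds in concentration-response for 18-24 h at 37 deg C. Viability was read by CellTiter-Fluor fluorescence (Ex 405/Em 525) after 30 min, before the luciferase read.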
ELG1 repair inh – inhibitors of ELG1-dependent DNA repair in HEK293T cells. HEK293T ELG1-luciferase reporter, luminescence, 16 h; DNA damage induced by 5-fluorouridine. 330,000 tested, 2.3% active. Potency, µM (highest dose often 46.1 µM), without a hit: top-dose activity change, negative = inhibition, usual class: inhibitors. AID 504467; also: % is scaled to controls: 0 for no effect and ±100 for the full control effect; nearly all actives have a fitted effect of over 55% in size
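Overnight (16 hr) co-exposure of 2,000 cells/well to 5-fluorouridine and compound at 37 °C preceded detection. Luciferase was quantified via ONE-Glo luminescence; loss of signal denotes inhibition.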
Nrf2 ARE act – activators of Nrf2 (ARE) signaling; Potency, µM (series often up to 46.1 µM), for inactives: at the highest dose activation, actives largely listed as activators; AID 624171; 410,000 tested, 0.31% active; AREc32 ARE-luciferase reporter (MCF7-derived line), luminescence, 24 h; also: % of control where 0% means no effect; nearly all actives have a fitted effect of over 65% in size
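Luciferase luminescence (Steady-Glo, 30 min at room temperature) served as the read-out of ARE activation in AREc32 cells treated with compounds for 24 hr at 37 deg C.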
mIDH1 inhibitor – blocks human mutant IDH1 R132H enzyme; 390,000 tested, 0.093% active; Potency, µM (series often up to 76.6 µM), for inactives: at the highest dose activity change, negative = inhibition, most hits filed as inhibitors; O75874; IDH1-R132H enzyme, NADPH consumption, diaphorase/resazurin fluorescence; also: % is scaled to controls: 0 for no effect and ±100 for the full control effect; nearly all actives have a fitted effect of over 65% in size
Target sequence (O75874 whole entry R132H, stated change not applied): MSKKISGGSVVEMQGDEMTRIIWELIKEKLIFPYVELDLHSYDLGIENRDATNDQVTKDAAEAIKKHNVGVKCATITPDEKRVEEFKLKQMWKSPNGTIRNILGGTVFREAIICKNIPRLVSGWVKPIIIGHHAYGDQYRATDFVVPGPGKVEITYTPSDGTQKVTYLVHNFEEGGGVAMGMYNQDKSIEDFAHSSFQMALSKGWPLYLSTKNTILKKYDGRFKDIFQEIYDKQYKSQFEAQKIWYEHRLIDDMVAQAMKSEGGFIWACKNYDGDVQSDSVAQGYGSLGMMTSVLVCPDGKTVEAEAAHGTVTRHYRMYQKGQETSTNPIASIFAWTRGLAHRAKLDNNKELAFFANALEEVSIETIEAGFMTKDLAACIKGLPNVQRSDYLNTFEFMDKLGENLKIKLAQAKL
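IDH1-R132H (0.5 ug/mL) preincubated 30 min with compound, then NADPH (0.016 mM) and alpha-KG (2 mM) added; 80 min at RT, pH 7.5. Remaining NADPH coupled via diaphorase/resazurin to fluorescence (540/590 nm); concentration-response curves normalized to no-enzyme control.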
Nrf2 inh – inhibitors of Nrf2 signaling. A549 ARE-Fluc reporter, luciferase luminescence, 18-24 h. Potency, µM (highest dose often 46 µM), for the others: at the top dose activity change, negative = inhibition, hits mostly inhibitors. 360,000 tested, 2.1% active. AID 504444; also: % is scaled to controls: 0 for no effect and ±100 for the full control effect; nearly all actives have a fitted effect of over 60% in size
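Reporter: ARE-Fluc in A549. Exposure: 18-24 h, 37 °C, 5% CO2, 5% FBS OPTI-MEM. Readouts: fluorescent cytotoxicity (CellTiter-Fluor), then luminescent Nrf2 signal after BugLite.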
The depositor's hits bear a star; ? = inconclusive; / = no result shown; [ ] = dose if it differs, or a comment. Calls follow the shape of the dose curve; as a rule, active = well fitted curve in the direction sought with a large enough effect; inconclusive = small, poorly fitted or top-dose-only effect, or another doubt; inactive = no such curve, though single readings can be large; an effect the other way counts as inactive or inconclusive. Potency is read from the fitted curve at half-maximal effect.

SMILES	A549 viability	ELG1 repair inh	Nrf2 ARE act	mIDH1 inhibitor	Nrf2 inh
COc1cc(C2CC(=O)Nc3ccccc3S2)cc(OC)c1OC (stereo not drawn)	6%	10µM*	-1%	11%	-21%
Cn1nc(-c2ccc(Cl)cc2)c2cc(C(=O)NCC3CCCO3)sc21 (stereo not drawn)	-19%	16µM*	20%	-4%	?
Cc1csc2c(N3CCN(S(=O)(=O)c4ccc(Cl)cc4)CC3)ncnc12	5%	-7%	-1%	-3%	?
CCOC(=O)c1ccc(N2C(=O)c3n[nH]c(-c4cccs4)c3C2c2ccc(OCC)cc2)cc1 (stereo not drawn)	-24%	/	-3%	-2%	?
Cc1cc(C)n2c(Nc3cccc(C(F)(F)F)c3)c(-c3ccsc3)nc2n1	-13%	/	6%	-37%	?
N#C/C(=C/c1ccc(Cl)cc1)c1nc(-c2ccc(Br)cc2)cs1	2%	/	-1%	-13%	1%
CCOC(=O)c1ccc2ncc(C(=O)OCC)c(Nc3ccc(N4CCOCC4)cc3)c2c1	-16%	10µM*	1%	4%	-6%
CCOc1ccc(C(=O)NCC2CCCN2S(=O)(=O)c2cccs2)cc1 (stereo not drawn)	1%	-16%	1%	8%	-9%
O=C(CSc1ccccc1C(=O)N1CCN(c2ccccc2)CC1)N1CCCC1	0%	15%	2%	3%	-6%
COc1cccc(CN2CCCN(Cc3ccc(F)cc3)S2(=O)=O)c1	-2%	/	1%	21%	?
Cc1cc(C(=O)CSc2nnc(NCc3ccccc3)s2)c(C)n1C	?	-35%	-1%	6%	-21%
Cc1ccc(S(=O)(=O)c2c(O)cc(C)c(NS(=O)(=O)c3ccc(Cl)cc3)c2C)cc1	-8%	/	0%	-3%	?
Cc1ccc(NC(=O)Cc2ccc(NC(=O)N3CCCCc4ccccc43)cc2)cc1Cl	-2%	/	-1%	-8%	9%
COc1ccc(NC(=O)c2sc3nc(C)nc(N4CCN(c5ccccn5)CC4)c3c2C)cc1Cl	-16%	3.3µM*	0%	-1%	?
C=CCN=C1S/C(=C\N(C)C)C(=O)N1S(=O)(=O)c1ccc(C)cc1	-3%	2.1µM*	0%	-8%	-23%
CCc1ccccc1OCCSc1nnc(-c2cc(OC)c(OC)c(OC)c2)o1	0%	/	7%	0%	7%
N#CCSc1ncnc2ccccc12	15%	23µM*	?	0%	?
COc1ccc(CN2CCN(C(=O)c3ccc(CNS(=O)(=O)c4ccc(C)cc4)cc3)CC2)c(OC)c1OC	?	9.2µM*	2%	1%	23%
COc1ccc2c(c1)CC/C(=C/c1cc(OC)c(OC)c(OC)c1)C2=O	3%	18µM*	25%	8%	-2%
COc1ccc(Cl)cc1C(=O)Nc1ccc(-c2nnc3n2CCCCC3)cc1	-14%	/	0%	29%	23µM*
Fc1ccc(Cc2cn3cc(-c4ccc(F)cc4)nc3s2)cc1	-5%	/	-2%	22%	?
Cc1sc2ncn(CC(=O)NCC(=O)N3CCN(c4ccc(F)cc4)CC3)c(=O)c2c1C	-1%	-27%	0%	-12%	8.2µM*
CCN(CC)C(=O)[C@H]1C[C@H](CC(=O)NCc2cccc(C(F)(F)F)c2)C(=O)N2CCc3c([nH]c4cc(-c5ccco5)ccc34)[C@]12C	?	?	-2%	0%[38.3 µM]	18µM*
COc1ccc(NC(C)=O)cc1NC(C)C(=O)Nc1cccc(S(=O)(=O)N2CCOCC2)c1 (stereo not drawn)	-1%	13%	0%	-2%	-1%
Cc1ccc(Cn2nnnc2CN2CCC(c3nc4ccc(Cl)cc4[nH]3)CC2)cc1	-10%	23µM*	3%	-2%	?
CN1CCN(c2ccc(NC(=O)c3ccc(Oc4ccccc4)cc3)cc2)CC1	-1%	13%	9%	5%	6%

Screens (PubChem)
